Experimental data taken from PubChem BioAssay.
Calls of active or inactive are those of the source. Unless noted, no stated cut-off is given here; in the data, active means inhibition above about 33%; inactive means the rest.

molecular target: Steroidogenic factor 1 (Homo sapiens) (UniProt Q13285); assay: inverse agonism at SF1 nuclear receptor – cell-based, luminescence, high throughput, counter-screen for LRH-1 inverse agonist project (AID 651614; in the data active means inhibition above about 44%;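 further: cells cotransfected with StAR promoter reporter and SF1 expression vector; 0% = vehicle on cells with receptor and 100% = vehicle on cells lacking receptor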); conditions: cell-based SF1 luciferase reporter, at 3.6 µM, active compounds read high
Sequence (Q13285 whole entry, looked up): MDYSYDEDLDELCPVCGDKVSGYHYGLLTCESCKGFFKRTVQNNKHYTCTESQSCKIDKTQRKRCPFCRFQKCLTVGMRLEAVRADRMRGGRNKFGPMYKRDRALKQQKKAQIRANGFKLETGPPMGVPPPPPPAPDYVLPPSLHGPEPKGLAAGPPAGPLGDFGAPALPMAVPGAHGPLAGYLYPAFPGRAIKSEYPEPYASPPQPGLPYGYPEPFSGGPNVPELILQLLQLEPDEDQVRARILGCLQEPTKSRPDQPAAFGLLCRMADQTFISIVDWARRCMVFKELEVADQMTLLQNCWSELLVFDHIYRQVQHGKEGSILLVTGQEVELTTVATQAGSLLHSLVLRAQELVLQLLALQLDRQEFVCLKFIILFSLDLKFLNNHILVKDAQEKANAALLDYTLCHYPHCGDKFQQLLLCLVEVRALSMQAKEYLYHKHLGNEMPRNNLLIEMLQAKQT

Question: With `CC(N)C(=O)NC(CO)C(O)C(N)C=O` (configuration not stated) as the molecule, how does the inhibition read?
Answer: The inhibition was 55.5% (active).

Question: For `Cn1cc(C(=O)c2ccc(Cl)cc2)cc1-c1nc2ccccc2n1C`, which inhibition is on record?
Answer: The inhibition was 49.8% (active).

Question: For `Cc1ccc(C(=O)Sc2cccccc2=O)cc1`, which inhibition is on record?
Answer: Its inhibition is 98.6% (active).

Question: For `COc1ccc(NC(=O)/C(Cl)=C(/Cl)S(=O)Cc2ccccc2)cn1` (configuration not stated), which inhibition is on record?
Answer: Its inhibition is 78.2% (active).

system: not listed separately; assay: compounds suppressing VP16-driven luciferase signal – cell-based, luminescence, high throughput, counter-screen for LRH-1 inverse agonist project (AID 651615); conditions: Gal4-VP16 luciferase reporter cells, at 3.6 µM, active compounds read high

Question: With `O=C(CCl)N1CCN(S(=O)(=O)Cc2ccccc2)CC1` as the molecule, how does the inhibition read?
Answer: Its inhibition is 15.9% (inactive).

Question: Which inhibition does the source give for `CC(C)(C)C(=O)/C(=C/c1cccc([N+](=O)[O-])c1)n1cncn1` here?
Answer: The inhibition was 83.7% (active).

Question: For `CN(C)c1ccc2nc3ccc(=[N+](C)C)cc-3sc2c1`, which inhibition is on record?
Answer: The inhibition was 52.9% (active).

Question: With `C#CCN(C[C@@H]1[C@@H](OC(=O)Nc2cccs2)[C@@H](OC(=O)Nc2cccs2)Cn2c(=O)ccc(=O)n21)S(=O)(=O)c1ccc(C)cc1` as the molecule, how does the inhibition read?
Answer: The inhibition was 36.8% (active).

Question: Which inhibition does the source give for `O=C(Nc1ccc(Br)cn1)C1CCN(S(=O)(=O)c2cccs2)CC1` here?
Answer: The inhibition was 45.3% (active).

Question: Which inhibition does the source give for `CCc1cc(-c2nnn(CCC3COCCO3)c2CC)ccc1-c1cn(Cc2ccc3ccccc3c2)nn1` (configuration not stated) here?
Answer: Its inhibition is 39.4% (active).

Question: With `O=C(N/N=C/c1ccc([N+](=O)[O-])s1)c1cccnc1` as the molecule, how does the inhibition read?
Answer: Its inhibition is 7.08% (inactive).

Question: With `COc1ccc(OC)c(N(CCN2C(=O)c3ccccc3C2=O)C(=O)CCl)c1` as the molecule, how does the inhibition read?
Answer: Its inhibition is 16.1% (inactive).

Question: For `N#Cc1cccc(C=C(C(=O)c2ccccc2)c2ccccc2)c1`, which inhibition is on record?
Answer: Its inhibition is 32.6% (active).

Question: With `CC(C)(C)C(=O)/C(=C\c1cccc([N+](=O)[O-])c1)n1cncn1` as the molecule, how does the inhibition read?
Answer: The inhibition was 85% (active).

Question: With `COc1ccc(/C=C/C(=O)O)cc1O` as the molecule, how does the inhibition read?
Answer: The inhibition was 2.63% (inactive).

Question: Which inhibition does the source give for `Cc1ccc(C(=O)Sc2cccccc2=O)cc1` here?
Answer: The inhibition was 96.8% (active).

Question: Which inhibition does the source give for `COc1ccc(NC(=O)/C(Cl)=C(/Cl)S(=O)Cc2ccccc2)cn1` (configuration not stated) here?
Answer: The inhibition was 94.5% (active).
